Records with an inconclusive call do not appear. Active and inactive are the calls of the source. Unless noted, the call rests on the fitted dose curve; in most records, active means well fitted curve in the direction sought with a large enough effect in the repeat runs; inconclusive means weak or mixed curves; inactive means no such curve, though single readings can be large; an effect the other way counts as inactive or inconclusive. Positions of bridges follow the written chain, without caps; N, C: chain ends. Non-standard residues stand in square brackets, D forms with d. Residues, ends and D or L forms follow the SMILES beside them. hArg = N=C(N)NCCCC[C@H](N)C(=O)O; Mpa = O=C(O)CCS
Legend:
[1] = molecular target: Retinoic acid receptor RXR-alpha (Homo sapiens) (UniProt P19793); assay: qHTS assay to identify small molecule agonists of the RXR signaling pathway (AID 1159527; calls by dose curve; further: nearly all actives have a fitted effect of over 35% in size)
Chain of Retinoic acid receptor RXR-alpha (Homo sapiens) (P19793 whole entry, looked up): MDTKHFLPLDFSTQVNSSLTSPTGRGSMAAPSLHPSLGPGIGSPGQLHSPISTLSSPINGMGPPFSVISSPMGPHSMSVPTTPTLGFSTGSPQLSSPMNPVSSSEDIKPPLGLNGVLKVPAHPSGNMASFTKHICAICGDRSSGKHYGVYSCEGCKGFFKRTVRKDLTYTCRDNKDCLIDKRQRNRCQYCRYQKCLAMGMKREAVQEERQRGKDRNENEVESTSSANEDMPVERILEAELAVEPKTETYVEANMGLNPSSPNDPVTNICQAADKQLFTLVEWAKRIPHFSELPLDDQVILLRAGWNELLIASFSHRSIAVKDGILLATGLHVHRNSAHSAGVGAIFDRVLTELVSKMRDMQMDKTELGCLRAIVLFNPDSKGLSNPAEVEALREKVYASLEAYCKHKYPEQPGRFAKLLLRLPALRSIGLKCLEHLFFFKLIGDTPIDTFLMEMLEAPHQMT
How it was run: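 Agonist-mode beta-lactamase reporter assay: HEK 293T RXR-alpha-UAS-bla cells treated 16 hr at 37 C with compounds, 9-cis retinoic acid as positive control. LiveBLAzer FRET substrate, 405 nm excitation, 460/530 nm emission.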

[2] = qHTS assay to identify small molecule agonists of the RXR signaling pathway - cell viability counter screen (AID 1159529); further: series mostly up to about 77 µM; nearly all actives have a fitted effect of over 50% in size
How it was run: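 CellTiter-Glo luminescence gave viability in the wells also read for beta-lactamase. Cells (RXR-alpha-UAS-bla HEK 293T, 2% charcoal-stripped FBS medium) had 5 hr plating, then 16 hr compound exposure at 37 C; tetraoctyl ammonium bromide served as positive control.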

[3] = qHTS assay to identify small molecule antagonists of the retinoid acid receptor (RAR) signaling pathway - cell viability counter screen (AID 1159551); further: nearly all actives have a fitted effect of over 35% in size
How it was run: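 Following overnight attachment, C3RL4 reporter cells received DMSO-dissolved compounds and then retinol (1 uM final). Six hours later at 37 C, ATP content was measured by CellTiter-Glo luminescence.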

[4] = qHTS assay to identify small molecule antagonists of the retinoic acid receptor (RAR) signaling pathway (AID 1159552; further: nearly all actives have a fitted effect of over 50% in size)
How it was run: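 Luminescent RARE reporter read-out in C3RL4 cells: 6 hr co-treatment at 37 C of test compounds with retinol at 1 uM final. Cells plated overnight beforehand; luciferase reagent incubated 30 min at room temperature before reading.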

[5] = qHTS assay to identify small molecule agonists of the retinoic acid receptor (RAR) signaling pathway (AID 1159553)
How it was run: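 Cell line C3RL4, RARE luciferase reporter. Treatment: compounds in DMSO, 6 hr, 37 C, 5% CO2, after overnight plating. Detection: luminescence, 30 min RT after reagent.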

[6] = qHTS assay to identify small molecule antagonists of the estrogen related receptor (ERR) signaling pathway from Tox21 library - cell viability counter screen (AID 1224834); further: nearly all actives have a fitted effect of over 30% in size
How it was run: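 Viability readout (CellTiter-Fluor fluorescence, 30 min at 37 C) multiplexed with the ERR assay; cells treated 17.5 h at 37 C with compounds delivered in DMSO.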

[7] = qHTS assay to identify small molecule agonists of the constitutive androstane receptor (CAR) signaling pathway - cell viability counter screen (AID 1224836); further: series mostly up to about 92 µM; nearly all actives have a fitted effect of over 45% in size
How it was run: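 Cell viability multiplexed with the CAR agonist screen: CellTiter-Fluor fluorescence after 23 hr at 37 C. HepG2-CYP2B6-hCAR cells got compounds at 15 concentrations with PK11195 at 0.75 uM final.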

[8] = qHTS assay to identify small molecule antagonists of the constitutive androstane receptor (CAR) signaling pathway - cell viability counter screen (AID 1224837); further: series mostly up to about 92 µM; nearly all actives have a fitted effect of over 45% in size
How it was run: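 Fluorescence from CellTiter-Fluor served as the viability signal. Human hepatoma HepG2 cells stably bearing hCAR and CYP2B6-2.2kb received compound plus CITCO (50 nM final) for 23 hr.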

[9] = molecular target: Nuclear receptor subfamily 1 group I member 3 (Homo sapiens) (UniProt Q14994); assay: qHTS assay to identify small molecule antagonists of the constitutive androstane receptor (CAR) signaling pathway (AID 1224838);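 further: HepG2 cells stably expressing hCAR with CYP2B6 luciferase reporter stimulated by CITCO; nearly all actives have a fitted effect of over 40% in size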
Chain of Nuclear receptor subfamily 1 group I member 3 (Homo sapiens) (Q14994 whole entry, looked up): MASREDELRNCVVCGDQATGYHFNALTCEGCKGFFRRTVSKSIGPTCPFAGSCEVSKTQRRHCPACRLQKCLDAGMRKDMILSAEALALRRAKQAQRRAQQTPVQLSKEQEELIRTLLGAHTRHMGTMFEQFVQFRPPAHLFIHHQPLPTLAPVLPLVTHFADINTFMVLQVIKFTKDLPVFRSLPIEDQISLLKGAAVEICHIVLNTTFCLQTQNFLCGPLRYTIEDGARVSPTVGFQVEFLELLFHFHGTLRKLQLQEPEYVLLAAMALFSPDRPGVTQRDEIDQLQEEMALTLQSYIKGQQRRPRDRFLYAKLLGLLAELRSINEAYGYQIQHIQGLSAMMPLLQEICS
How it was run: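 Quantitative HTS in double-stable HepG2-CYP2B6-hCAR cells. After 4 h plating, cells get compound (15 concentrations) and CITCO at 50 nM final, incubate 24 h at 37 C, then ONE-Glo luminescence is read.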

[10] = molecular target: Nuclear receptor subfamily 1 group I member 3 (Homo sapiens) (UniProt Q14994); assay: qHTS assay to identify small molecule agonists of the constitutive androstane receptor (CAR) signaling pathway (AID 1224839);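 further: HepG2 cells stably carrying human CAR and a CYP2B6 luciferase reporter; series mostly up to about 92 µM; nearly all actives have a fitted effect of over 15% in size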
How it was run: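 Luminescent ONE-Glo read-out after 24 hr, 37 C exposure of double-stable HepG2-CYP2B6-hCAR reporter cells to a 15-point compound series, in the presence of 0.75 uM PK11195 (final).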

[11] = qHTS assay to identify small molecule antagonists of the estrogen related receptor signaling pathway with the pleiotropic PPARgamma coactivator (PGC) from Tox21 10K library - cell viability counter screen (AID 1224840; active means well fitted cell-killing curve with a large enough effect in the repeat runs, not every such curve was filed as active; further: nearly all actives have a fitted effect of over 40% in size)
How it was run: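 Compounds in DMSO, alongside positive and negative controls, were pinned onto PGC/ERR cells (2,000 per well). Exposure lasted 17.5 hours at 37 C, followed by a 30-minute CellTiter-Fluor incubation and fluorescence reading.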

[12] = molecular target: Thyrotropin receptor (Homo sapiens) (UniProt P16473); assay: qHTS assay to identify small molecule agonists of the thyroid stimulating hormone receptor (TSHR) signaling pathway (AID 1224843; calls by dose curve; further: nearly all actives have a fitted effect of over 45% in size)
Chain of Thyrotropin receptor (Homo sapiens) (P16473 whole entry, looked up): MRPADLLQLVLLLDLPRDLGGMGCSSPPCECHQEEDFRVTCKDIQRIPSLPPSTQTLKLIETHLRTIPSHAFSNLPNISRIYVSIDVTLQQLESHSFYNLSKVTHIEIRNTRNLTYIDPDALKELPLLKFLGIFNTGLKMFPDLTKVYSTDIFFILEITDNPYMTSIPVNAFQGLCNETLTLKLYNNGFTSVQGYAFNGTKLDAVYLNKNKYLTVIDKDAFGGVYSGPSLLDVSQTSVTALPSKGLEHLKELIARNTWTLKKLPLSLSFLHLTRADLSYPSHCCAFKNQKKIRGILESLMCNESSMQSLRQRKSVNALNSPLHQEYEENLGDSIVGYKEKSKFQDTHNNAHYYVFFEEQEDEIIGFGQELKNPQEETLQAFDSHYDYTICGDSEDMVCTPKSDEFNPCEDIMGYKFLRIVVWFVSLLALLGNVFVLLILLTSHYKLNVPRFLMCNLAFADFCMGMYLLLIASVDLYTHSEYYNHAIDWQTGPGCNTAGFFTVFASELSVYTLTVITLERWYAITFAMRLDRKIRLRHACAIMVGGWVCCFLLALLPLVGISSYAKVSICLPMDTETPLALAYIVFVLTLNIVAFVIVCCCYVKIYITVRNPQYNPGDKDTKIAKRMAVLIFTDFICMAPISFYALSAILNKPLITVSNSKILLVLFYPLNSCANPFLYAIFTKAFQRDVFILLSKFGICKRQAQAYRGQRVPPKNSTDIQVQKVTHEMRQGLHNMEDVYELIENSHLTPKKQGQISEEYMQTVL
How it was run: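 Cell line HEK293 with TSHR; density 800/well. Exposure 30 min RT. Readout HTRF cAMP (cAMP-d2/anti-cAMP-cryptate), 1 h RT before reading.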

[13] = qHTS assay to identify small molecule agonists of the hypoxia (HIF-1) signaling pathway - cell viability counter screen (AID 1224844; calls by dose curve; further: nearly all actives have a fitted effect of over 50% in size)
How it was run: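 Luminescent ATP content (CellTiter-Glo, 30 min, room temperature) served as the viability measure in HRE-bla ME-180 cells exposed to compounds for 17 hrs in low-serum medium (0.5% dialyzed FBS).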

[14] = qHTS assay to identify small molecule agonists of H2AX (AID 1224845; active means well fitted activation curve with a large enough effect in the signal ratio in the repeat runs, not every such curve was filed as active; the % refers to the signal ratio)
How it was run: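 Wild-type CHO-K1 cells plated overnight, then exposed 3 hr at 37C to compounds at 15 concentrations (0.76% DMSO). Lysed, then HTRF anti-pH2AX(S139)-cryptate/anti-H2AX-d2 detection after 24 hr at room temperature; emissions 665 and 620 nm.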

[15] = qHTS assay to identify small molecule agonists of H2AX - cell viability counter screen (AID 1224847; calls by dose curve; further: top concentration of the series differs between compounds; nearly all actives have a fitted effect of over 30% in size)
How it was run: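 Counter-screen for viability: CellTiter-Glo ATP luminescence read after 3 h compound treatment (15-point titration, 0.76% DMSO final) of CHO-K1 cells at 37C, with 30 min room-temperature reagent incubation.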

[16] = molecular target: Luciferin 4-monooxygenase (Photinus pyralis) (UniProt P08659); assay: qHTS assay to identify small molecule inhibitors of firefly luciferase (AID 1224835); further: series mostly up to about 120 µM; nearly all actives have a fitted effect of over 25% in size
Chain of Luciferin 4-monooxygenase (Photinus pyralis) (P08659 whole entry, looked up): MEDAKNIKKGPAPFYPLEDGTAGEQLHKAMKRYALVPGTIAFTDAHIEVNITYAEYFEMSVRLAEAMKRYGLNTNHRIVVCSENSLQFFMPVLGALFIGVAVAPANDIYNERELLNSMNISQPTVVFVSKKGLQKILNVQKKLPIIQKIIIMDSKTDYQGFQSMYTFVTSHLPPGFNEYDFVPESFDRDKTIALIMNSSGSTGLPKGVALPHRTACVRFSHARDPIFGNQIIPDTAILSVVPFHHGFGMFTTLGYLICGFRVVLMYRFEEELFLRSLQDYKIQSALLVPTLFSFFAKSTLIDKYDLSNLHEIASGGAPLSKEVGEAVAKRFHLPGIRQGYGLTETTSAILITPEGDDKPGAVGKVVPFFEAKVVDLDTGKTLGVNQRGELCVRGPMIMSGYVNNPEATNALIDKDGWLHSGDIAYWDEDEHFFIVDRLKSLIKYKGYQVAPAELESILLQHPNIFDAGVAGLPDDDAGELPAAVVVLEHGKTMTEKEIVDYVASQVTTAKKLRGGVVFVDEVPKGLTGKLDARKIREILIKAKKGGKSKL
How it was run: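 Quantitative HTS format; KM concentrations of both substrates. Purified P. pyralis FLuc activity quantified from luminescence images.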

[17] = qHTS assay to identify small molecule agonists of the hypoxia (HIF-1) signaling pathway (AID 1224846; active means well fitted activation curve with a large enough effect in the signal ratio in the repeat runs, not every such curve was filed as active; the % refers to the signal ratio)
How it was run: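 Measured by blue/green FRET after loading CCF4-AM: beta-lactamase expressed from a hypoxia response element in ME-180 cells. Test agents were delivered in DMSO and left 17 hrs; cells had been plated 5 hrs earlier in low-serum (0.5% dialyzed FBS) medium.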

[18] = qHTS assay to identify small molecule agonists of the estrogen related receptor signaling pathway with the pleiotropic PPARgamma coactivator (PGC) from Tox21 10K library (AID 1224842); further: nearly all actives have a fitted effect of over 15% in size
How it was run: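 PGC/ERR reporter cells (NTP line) were seeded 2,000 per well, rested 6 h at 37 C/5% CO2, then pin-dosed with compounds in DMSO for 18 h at 37 C; luciferase read by One-Glo luminescence after 30 min at room temperature.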

[19] = qHTS assay to identify small molecule antagonists of the estrogen related receptor (ERR) signaling pathway from Tox21 library (AID 1224848); further: nearly all actives have a fitted effect of over 50% in size
How it was run: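 Screening used an ERR reporter line supplied by NTP, exposed for 18 h at 37 C to library compounds delivered in DMSO. Signal was luciferase luminescence developed with ONE-Glo at room temperature for 30 min.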

Measured: Potency

CCC/C=C(\C=O)CC
not listed: [16] | [17] | [18] | [19]
inactive: all other assays above

CC(C)NCC(O)c1ccc2ccccc2c1 (centres undefined)
not listed: [9] | [16] | [17] | [18] | [19]
inactive: all other assays above

CCCCCC/C=C/C(=O)OC
not listed: [9] | [10] | [18] | [19]
inactive: all other assays above

O=Cc1cc2ccccc2o1
not listed: [9] | [16] | [17] | [18] | [19]
inactive: all other assays above

C=CCCCCCCCCC(=O)OCCCC
not listed: [6] | [15] | [17] | [18] | [19]
inactive: all other assays above

C=CC/C=C/C
not listed: [9] | [10] | [16] | [18] | [19]
inactive: all other assays above

CCCCCCCCCOC(=O)CCCCC(=O)OCCCCCCC
not listed: [9] | [14] | [16] | [18] | [19]
inactive: all other assays above

COc1nc(N)nc2nc[nH]c12
not listed: [16]
inactive: all other assays above

CC(CO)(CO)CO
not listed: [9] | [14] | [15] | [16] | [18] | [19]
inactive: all other assays above

NC(=O)[C@@H]1CSSCCC(=O)N[C@@H](CCCCN=C(N)N)C(=O)NCC(=O)N[C@@H](CC(=O)O)C(=O)N[C@@H](Cc2c[nH]c3ccccc23)C(=O)N2CCC[C@H]2C(=O)N1 ([Mpa][hArg]GDWPC-NH2; disulfide 1-7)
not listed: [9] | [14] | [18] | [19]
inactive: all other assays above

O=C1CCC(=O)N1Cl
not listed: [16] | [18] | [19]
inactive: all other assays above

CCc1occc(=O)c1O
not listed: [6] | [18] | [19]
inactive: all other assays above

CC(=O)O[C@@H]1CC2CCC1(C)C2(C)C (some centres undefined)
not listed: [6] | [17] | [18] | [19]
inactive: all other assays above

CCCCCc1cccc(=O)o1
not listed: [2] | [15] | [18] | [19]
inactive: all other assays above

C=CCOC(=O)CCCCCC
not listed: [6] | [15] | [17] | [18] | [19]
inactive: all other assays above

C=CC(=O)CCCCC
not listed: [4] | [5] | [14] | [15] | [18] | [19]
inactive: all other assays above

C=CCN1C[C@H](C(=O)N(CCCN(C)C)C(=O)NCC)C[C@@H]2c3cccc4[nH]cc(c34)C[C@H]21
not listed: [6] | [14] | [17] | [18] | [19]
inactive: all other assays above
